Reference: PubChem BioAssay (NCI)
The panel holds about 83,000 compounds, 20% with a hit somewhere; the sample as a whole holds those more often.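 Assay: single dose, 48 h. Readout: percent growth (0 = no net growth; negative = cell death). Active: <10.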 Activity calls are given as the source filed them.

What was measured:
Experiment in all cases: NCI-60 one-dose screen, 48 h (100 = growth as untreated, 0 = no growth, -100 = all killed)
Settings in all cases: 10 µM unless noted
T-47D breast = system: T-47D breast
BT-549 breast = system: BT-549 breast
MDA-MB-435 melanoma = system: MDA-MB-435 melanoma
SW-620 colon = system: SW-620 colon
MCF7 breast = system: MCF7 breast
HCT-116 colon = system: HCT-116 colon
HCC-2998 colon = system: HCC-2998 colon
KM12 colon = system: KM12 colon

Measured: growth

COc1ccc(/C(=C\c2cc(OC)c(OC)c(OC)c2)C(=O)N2CCN(c3ccccc3)CC2)cc1O
inactive: T-47D breast 87.4% | BT-549 breast 103% | MDA-MB-435 melanoma 98.1% | SW-620 colon 104% | MCF7 breast 92.5% | HCT-116 colon 106% | HCC-2998 colon 98.1% | KM12 colon 96.7%

COc1cccc2nc(Nc3cccc(NC(=O)c4ccc(N5CCN(C)CC5)c(C(F)(F)F)c4)c3)ccc12
active: SW-620 colon -33.3% | MCF7 breast -12.9% | HCT-116 colon 6.56% | HCC-2998 colon -7.74% | KM12 colon -7.59%
inactive: T-47D breast 36.7% | BT-549 breast 67% | MDA-MB-435 melanoma 19.9%

CN1CCN(Cc2ccc(NC(=O)c3ccc(C#N)c(C#Cc4cnc(N)c5ncccc45)c3)cc2C(F)(F)F)CC1
inactive: T-47D breast 112% | BT-549 breast 103% | MDA-MB-435 melanoma 56% | SW-620 colon 23.4% | MCF7 breast 16.3% | HCC-2998 colon 112% | KM12 colon 13.5%
active: HCT-116 colon -10.5%

NC(=S)N/N=C(/c1cccs1)C1CC1
inactive: T-47D breast 20.6% | BT-549 breast 97.8% | MDA-MB-435 melanoma 87.4% | SW-620 colon 71.6% | MCF7 breast 22.5% | HCC-2998 colon 96.9% | KM12 colon 105%
active: HCT-116 colon 7.8%

Cc1cc(C)cc(Nc2cc(C)nc3nc(C(F)(F)F)nn23)c1
inactive: T-47D breast 29.5% | BT-549 breast 49% | MDA-MB-435 melanoma 36.9% | SW-620 colon 35.2% | HCT-116 colon 19.2% | HCC-2998 colon 40.2% | KM12 colon 25.7%
active: MCF7 breast -11.7%

Oc1ccc(Nc2ncnc3c2sc2ncccc23)cc1
inactive: T-47D breast 51% | BT-549 breast 47.3% | MDA-MB-435 melanoma 36.5% | SW-620 colon 44.1% | MCF7 breast 18.8% | HCT-116 colon 27.5% | HCC-2998 colon 69.4% | KM12 colon 50.6%

CSCCC1NC(=O)C(C(C)=Nc2ccccc2)=C1O (stereo not drawn)
inactive: T-47D breast 103% | BT-549 breast 105% | MDA-MB-435 melanoma 95.4% | SW-620 colon 104% | MCF7 breast 91.3% | HCT-116 colon 107% | HCC-2998 colon 113% | KM12 colon 79.3%

Oc1[nH]c2ccccc2c1/C=c1/ccc2c(c1)N=C(c1ccc(C(F)(F)F)cc1)N=2
inactive: T-47D breast 35.1% | BT-549 breast 43.3% | MDA-MB-435 melanoma 32.5% | SW-620 colon 63.7% | MCF7 breast 37% | HCT-116 colon 39.5% | HCC-2998 colon 61.4% | KM12 colon 31.6%

COc1ccc(/C(=C\c2cc(OC)c(OC)c(OC)c2)C(=O)Nc2nc3ccc(Cl)cc3s2)cc1
inactive: T-47D breast 86.7% | BT-549 breast 98.3% | MDA-MB-435 melanoma 100% | SW-620 colon 105% | MCF7 breast 98.9% | HCT-116 colon 86.8% | HCC-2998 colon 104% | KM12 colon 94.2%

COc1cc(/C=C/C(=O)c2c(C)nc3ccccc3c2C)ccc1OCCCOc1cc2c(cc1OC)C(=O)N1CCC[C@H]1C=N2
active: T-47D breast -38.8% | BT-549 breast -94.2% | MDA-MB-435 melanoma -60.8% | SW-620 colon -67.6% | MCF7 breast -51.3% | HCT-116 colon -35.8% | HCC-2998 colon -69.3% | KM12 colon -54.2%

O=C(NCC(c1ccsc1)N1CCCCCC1)c1ccc(C(F)(F)F)cc1 (stereo not drawn)
inactive: T-47D breast 91.7% | BT-549 breast 99.8% | MDA-MB-435 melanoma 91.8% | SW-620 colon 96.6% | MCF7 breast 94.5% | HCT-116 colon 88.9% | HCC-2998 colon 102% | KM12 colon 76.8%

CCCCNCCC(O)c1cc2ccc(C(F)(F)F)cc2c2cc(C(F)(F)F)ccc12 (stereo not drawn)
active: T-47D breast -76.3% | BT-549 breast 4.84% | MDA-MB-435 melanoma -69.3% | SW-620 colon -76.2% | MCF7 breast -79.3% | HCT-116 colon -87.3% | HCC-2998 colon -78.5% | KM12 colon -85.2%

CCCCCc1c(C)[nH]c(/C=C2\N=C(c3ccc[nH]3)C=C2CC)c1C
active: T-47D breast -75% | BT-549 breast -96.6% | MDA-MB-435 melanoma -77.9% | SW-620 colon -92.6% | MCF7 breast -85.3% | HCC-2998 colon -90.4% | KM12 colon -91.4%

CNC(=O)c1ccccc1Sc1ccc2c(/C=C/c3ccccn3)n[nH]c2c1
inactive: BT-549 breast 16.2% | MDA-MB-435 melanoma 39% | SW-620 colon 17.8% | MCF7 breast 35.2% | HCC-2998 colon 68.9% | KM12 colon 17.2%
active: T-47D breast -12.4%

CCCCCCCCCCCCCCCC1=NCC[N+]1(CCO)CCO
inactive: T-47D breast 78.8% | BT-549 breast 79.6% | MDA-MB-435 melanoma 30.7% | SW-620 colon 57.6% | MCF7 breast 50.5% | HCC-2998 colon 82.5%

O=C1C(Cl)=C(N/N=c2/[nH][nH]/c(=N/NC3=C(Cl)C(=O)c4ccccc4C3=O)c3ccccc23)C(=O)c2ccccc21
inactive: T-47D breast 15.3% | BT-549 breast 83.1% | MDA-MB-435 melanoma 102% | SW-620 colon 60.6% | MCF7 breast 54% | HCT-116 colon 61.8% | HCC-2998 colon 93.9% | KM12 colon 18.5%

O=[N+]([O-])c1ccccc1CN1CCCCC1
inactive: T-47D breast 115% | BT-549 breast 98.4% | MDA-MB-435 melanoma 109% | SW-620 colon 106% | MCF7 breast 108% | HCC-2998 colon 101% | KM12 colon 128%

CC[C@H](Nc1nc(C)nc(N)c1C#N)c1nc2cccc(NCc3ccc(C(=O)NO)cc3)c2c(=O)n1-c1ccccc1
inactive: BT-549 breast 36.6% | MDA-MB-435 melanoma 16.8% | KM12 colon 13.3%
active: T-47D breast 0.805% | SW-620 colon -31.5% | MCF7 breast 5.42% | HCC-2998 colon 7.75%

CCCCCCCCCC1=NC(C)(C)CN1C(C)(C)CO
inactive: T-47D breast 153% | BT-549 breast 105% | MDA-MB-435 melanoma 110% | SW-620 colon 93.8% | MCF7 breast 95.3% | HCC-2998 colon 84.1% | KM12 colon 97.6%

CCOC(=O)C1=C(C)NC(SCc2nnc(-c3ccc(Cl)cc3)o2)=NC1c1ccc(Br)cc1 (stereo not drawn)
inactive: T-47D breast 48% | BT-549 breast 79.8% | MDA-MB-435 melanoma 65.1% | SW-620 colon 91% | MCF7 breast 44.8% | HCC-2998 colon 91.2% | KM12 colon 76%

CCCC(CCC)NCC(O)c1cc(-c2ccc(C(F)(F)F)cc2)nc(C(F)(F)F)c1 (stereo not drawn)
active: T-47D breast -80.5% | MDA-MB-435 melanoma -48.1% | SW-620 colon -56.6% | MCF7 breast -85.1% | HCT-116 colon -70.8% | KM12 colon -85.4%
inactive: BT-549 breast 48.2%

CNCCCNc1ccnc2cc(Cl)ccc12
active: T-47D breast -5.41% | BT-549 breast -10.3% | MDA-MB-435 melanoma -98% | SW-620 colon -23.3% | MCF7 breast 2.35% | HCT-116 colon 3.6% | HCC-2998 colon -78.6% | KM12 colon 0.517%

O=C(N=Nc1c(Cl)c(O)c2ccccc2c1O)C(=O)Nc1cccc(C(F)(F)F)c1
active: MDA-MB-435 melanoma -29.3% | MCF7 breast -4.71%
inactive: T-47D breast 44.9% | BT-549 breast 69% | SW-620 colon 63.6% | HCC-2998 colon 96.2% | KM12 colon 53.6%

Cn1c(=O)c2c3c(oc2c2ccccc21)C(=O)c1ccccc1C3=O
active: T-47D breast 9.7%
inactive: BT-549 breast 77.4% | MDA-MB-435 melanoma 104% | SW-620 colon 86.2% | MCF7 breast 68.4% | HCC-2998 colon 102% | KM12 colon 91.5%

O=C(Nc1ccccc1)C(CCCCN1C(=O)c2ccccc2C1=O)N1C(=O)c2ccccc2C1=O (stereo not drawn)
inactive: T-47D breast 105% | BT-549 breast 104% | MDA-MB-435 melanoma 108% | SW-620 colon 102% | MCF7 breast 101% | HCT-116 colon 107% | KM12 colon 100%
